Measured values reported in PubChem BioAssay AID1159580 (chemical genetic matrix, 2015).
Several values for one entry are separate records, joined by “and”; a condition that tells them apart may be missing. Identical values can stand only once. Out of some 5,500 compounds screened, about 2,000 (36%) were called active. Inconclusive results (about 18%) are left out. Cut-off read from the data, not from the text of the source: active = normalized growth mostly below about 0.91 (no sharp cut-off); inconclusive = no clear call, values can overlap the other calls; inactive = mostly above about 0.92. The list shows a part of the results.

Assay: chemical genetic growth profiling, strain panel (AID 1159580);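 note: tested at 20 µM; growth read once vehicle control cultures reached saturation at 30 °C; 1 = growth at the plate median or of vehicle wells; lower values mean less growth of the strain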
Details: growth OD

Measured: normalized growth

NC(=O)c1cccc(N)c1
inactive: S. cerevisiae deletion strains, locus YJR043C, strain POL32, stronger effect = lower value 1.01 | S. cerevisiae deletion strains, locus YJR075W, strain HOC1, stronger effect = lower value 1.01 | S. cerevisiae deletion strains, locus YKL009W, strain mrt4, stronger effect = lower value 0.996 | S. cerevisiae deletion strains, locus YKL068W, stronger effect = lower value 0.993 | S. cerevisiae deletion strains, locus YKL085W, strain MDH1 (second series), stronger effect = lower value 1 | S. cerevisiae deletion strains, locus YKL085W, strain MDH1, stronger effect = lower value 1 | S. cerevisiae deletion strains, locus YKL160W, strain elf1, stronger effect = lower value 0.984 | S. cerevisiae deletion strains, locus YKL190W, strain CNB1, stronger effect = lower value 1.02 | S. cerevisiae deletion strains, locus YKR001C, strain vps1, stronger effect = lower value 0.996 | S. cerevisiae deletion strains, locus YKR026C, strain gcn3, stronger effect = lower value 0.977 | S. cerevisiae deletion strains, locus YKR091W, strain srl3, stronger effect = lower value 0.977 | S. cerevisiae deletion strains, locus YLL001W, strain dnm1, stronger effect = lower value 0.93 | S. cerevisiae deletion strains, locus YLL026W, stronger effect = lower value 0.984 | S. cerevisiae deletion strains, locus YLL041C, strain sdh2, stronger effect = lower value 0.97 | S. cerevisiae deletion strains, locus YLR027C, strain aat2, stronger effect = lower value 0.997 | S. cerevisiae deletion strains, locus YLR039C, strain RIC1, stronger effect = lower value 1 | S. cerevisiae deletion strains, locus YLR058C, strain SHM2, stronger effect = lower value 1.01 | S. cerevisiae deletion strains, locus YLR102C, strain apc9, stronger effect = lower value 0.998 | S. cerevisiae deletion strains, locus YLR221C, strain rsa3, stronger effect = lower value 0.962 | S. cerevisiae deletion strains, locus YLR258W, strain gsy2, stronger effect = lower value 0.972 | S. cerevisiae deletion strains, locus YLR262C, strain YPT6 (second series), stronger effect = lower value 0.966 | S. cerevisiae deletion strains, locus YLR262C, strain YPT6, stronger effect = lower value 1.01 | S. cerevisiae deletion strains, locus YLR268W, strain sec22, stronger effect = lower value 0.996 | S. cerevisiae deletion strains, locus YLR320W, strain mms22, stronger effect = lower value 0.988 | S. cerevisiae deletion strains, locus YLR330W, strain CHS5, stronger effect = lower value 1.01 | S. cerevisiae deletion strains, locus YLR342W, strain FKS1 (second series), stronger effect = lower value 1.01 | S. cerevisiae deletion strains, locus YLR342W, strain FKS1, stronger effect = lower value 0.942 | S. cerevisiae deletion strains, locus YLR357W, strain rsc2, stronger effect = lower value 0.976 | S. cerevisiae deletion strains, locus YLR370C, strain arc18, stronger effect = lower value 0.941 | S. cerevisiae deletion strains, locus YLR371W, strain rom2, stronger effect = lower value 1 | S. cerevisiae deletion strains, locus YLR384C, strain iki3, stronger effect = lower value 0.992 | S. cerevisiae deletion strains, locus YLR418C, strain cdc73, stronger effect = lower value 1.01 | S. cerevisiae deletion strains, locus YML016C, strain PPZ1, stronger effect = lower value 1 | S. cerevisiae deletion strains, locus YML032C, strain rad52, stronger effect = lower value 0.993 | S. cerevisiae deletion strains, locus YML120C, strain ndi1, stronger effect = lower value 0.994 | S. cerevisiae deletion strains, locus YML124C, strain tub3, stronger effect = lower value 0.995 | S. cerevisiae deletion strains, locus YMR058W, strain fet3, stronger effect = lower value 0.965 | S. cerevisiae deletion strains, locus YMR078C, strain ctf18, stronger effect = lower value 0.999 | S. cerevisiae deletion strains, locus YMR125W, strain sto1, stronger effect = lower value 0.976 | S. cerevisiae deletion strains, locus YMR129W, stronger effect = lower value 1.01 | S. cerevisiae deletion strains, locus YMR205C, strain PFK2, stronger effect = lower value 0.991 | S. cerevisiae deletion strains, locus YMR223W, strain ubp8, stronger effect = lower value 0.993 | S. cerevisiae deletion strains, locus YMR231W, strain pep5, stronger effect = lower value 0.984 | S. cerevisiae deletion strains, locus YMR263W, strain SAP30, stronger effect = lower value 1.02 | S. cerevisiae deletion strains, locus YMR307W, strain GAS1, stronger effect = lower value 1.02 | S. cerevisiae deletion strains, locus YNL067W, strain RPL9B, stronger effect = lower value 1.01 | S. cerevisiae deletion strains, locus YNL071W, strain lat1, stronger effect = lower value 0.961 | S. cerevisiae deletion strains, locus YNL128W, strain TEP1, stronger effect = lower value 1.01 | S. cerevisiae deletion strains, locus YNL153C, strain GIM3, stronger effect = lower value 1.01 | S. cerevisiae deletion strains, locus YNL175C, strain NOP13, stronger effect = lower value 1.02 | S. cerevisiae deletion strains, locus YNL197C, strain WHI3, stronger effect = lower value 1.01 | S. cerevisiae deletion strains, locus YNL209W, strain ssb2, stronger effect = lower value 0.985 | S. cerevisiae deletion strains, locus YNL224C, strain SQS1, stronger effect = lower value 1.02 | S. cerevisiae deletion strains, locus YNL233W, strain BNI4, stronger effect = lower value 0.999 | S. cerevisiae deletion strains, locus YNL248C, strain rpa49, stronger effect = lower value 0.974 | S. cerevisiae deletion strains, locus YNL250W, strain rad50, stronger effect = lower value 0.988 | S. cerevisiae deletion strains, locus YNL271C, strain bni1, stronger effect = lower value 0.989 | S. cerevisiae deletion strains, locus YNL298W, strain CLA4, stronger effect = lower value 1.01 | S. cerevisiae deletion strains, locus YNL307C, strain MCK1, stronger effect = lower value 0.996 | S. cerevisiae deletion strains, locus YNL322C, strain KRE1 (second series), stronger effect = lower value 0.968 | S. cerevisiae deletion strains, locus YNL322C, strain KRE1, stronger effect = lower value 1.01 | S. cerevisiae deletion strains, locus YNR049C, strain mso1, stronger effect = lower value 0.965 | S. cerevisiae deletion strains, locus YNR052C, strain pop2, stronger effect = lower value 1 | S. cerevisiae deletion strains, locus YOL006C, strain TOP1, stronger effect = lower value 1.06 | S. cerevisiae deletion strains, locus YOL012C, strain htz1 1 | S. cerevisiae deletion strains, locus YOL147C, strain pex11, stronger effect = lower value 1 | S. cerevisiae deletion strains, locus YOR001W, strain rrp6, stronger effect = lower value 0.97 | S. cerevisiae deletion strains, locus YOR061W, strain CKA2, stronger effect = lower value 1 | S. cerevisiae deletion strains, locus YOR069W, strain VPS5, stronger effect = lower value 1.01 | S. cerevisiae deletion strains, locus YOR070C, strain gyp1, stronger effect = lower value 1.02 | S. cerevisiae deletion strains, locus YOR080W, strain dia2, stronger effect = lower value 0.981 | S. cerevisiae deletion strains, locus YOR083W, strain WHI5 (second series), stronger effect = lower value 1.02 | S. cerevisiae deletion strains, locus YOR083W, strain WHI5, stronger effect = lower value 0.994 | S. cerevisiae deletion strains, locus YOR106W, strain vam3, stronger effect = lower value 0.972 | S. cerevisiae deletion strains, locus YOR136W, strain idh2, stronger effect = lower value 0.993 | S. cerevisiae deletion strains, locus YOR144C, strain elg1, stronger effect = lower value 0.992 | S. cerevisiae deletion strains, locus YOR184W, strain ser1, stronger effect = lower value 1 | S. cerevisiae deletion strains, locus YOR265W, strain rbl2, stronger effect = lower value 0.968 | S. cerevisiae deletion strains, locus YOR270C, strain vph1, stronger effect = lower value 0.995 | S. cerevisiae deletion strains, locus YOR290C, strain snf2, stronger effect = lower value 0.974 | S. cerevisiae deletion strains, locus YOR316C, strain cot1, stronger effect = lower value 1 | S. cerevisiae deletion strains, locus YPL051W, strain arl3, stronger effect = lower value 1 | S. cerevisiae deletion strains, locus YPL055C, strain LGE1, stronger effect = lower value 1.06 | S. cerevisiae deletion strains, locus YPL078C, strain atp4, stronger effect = lower value 0.963 | S. cerevisiae deletion strains, locus YPL106C, strain sse1, stronger effect = lower value 0.964 | S. cerevisiae deletion strains, locus YPL240C, strain hsp82, stronger effect = lower value 0.984 | S. cerevisiae deletion strains, locus YPL241C, strain CIN2, stronger effect = lower value 1.01 and 1 | S. cerevisiae deletion strains, locus YPR119W, strain clb2, stronger effect = lower value 0.988 | S. cerevisiae deletion strains, locus YPR141C, strain kar3, stronger effect = lower value 0.996 | S. cerevisiae deletion strains, locus YPR163C, strain tif3, stronger effect = lower value 1 | S. cerevisiae deletion strains, locus YPR167C, strain met16, stronger effect = lower value 0.996 | S. cerevisiae deletion strains, strain wtn01, stronger effect = lower value 0.983 | S. cerevisiae strains, strain wild type, stronger effect = lower value 1
